Results taken from PubChem BioAssay AID540317 (National Center for Advancing Translational Sciences (NCATS), 2011).
Among all 390,000 compounds or so, about 2,200 (0.56%) were called active. Not shown: some 3% with an inconclusive outcome. The call rests on the fitted dose curve; in most records, active means well fitted inhibition curve with a large enough effect; inconclusive means small, poorly fitted or top-dose-only effect; inactive means no such curve, though single readings can be large or run the other way. For the sample, actives were picked, then their nearest neighbours and some compounds at random.

molecular target: Chromobox protein homolog 1 (Homo sapiens) (UniProt P83916); assay: HTS for Inhibitors of HP1-beta Chromodomain Interactions with Methylated Histone Tails; settings: AlphaScreen HP1-beta / biotin-H3K9me3 peptide binding; series mostly up to 114 µM; activity change, negative = inhibition: at the top concentration; further: nearly all actives have a fitted effect of over 70% in size
How it was run: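 HP1-beta protein (50 nM final) preincubated 30 min at room temperature with biotinylated H3(1-18)K9me3 peptide (50 nM) in PBS pH 7.4, 0.01% Tween-20, then compound added for 30 min. AlphaScreen streptavidin donor/nickel chelate acceptor beads (10 ug/mL final), 30 min dark, luminescence read.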
Potency means the concentration at half of the fitted maximal effect.

Sequence of Chromobox protein homolog 1 (Homo sapiens) (P83916 whole entry, looked up): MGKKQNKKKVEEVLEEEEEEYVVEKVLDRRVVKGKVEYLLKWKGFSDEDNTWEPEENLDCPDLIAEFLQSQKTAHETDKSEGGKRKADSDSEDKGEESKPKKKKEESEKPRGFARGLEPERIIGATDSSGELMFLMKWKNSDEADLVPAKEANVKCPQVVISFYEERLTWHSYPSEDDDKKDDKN

| Structure (SMILES) | Potency | activity change, negative = inhibition |
| --- | --- | --- |
| Cc1cc([N+](=O)[O-])c(NC2CCCCC2)c([N+](=O)[O-])c1 | 15.8 µM (active) | – |
| COC(=O)CCc1ccccc1S(=O)(=O)N(CCC(=O)OC)Cc1ccccc1 | – | -5.53% (inactive) |
| COc1ccc(Cc2nnc(SCC(=O)c3cccc([N+](=O)[O-])c3)n2C)cc1 | – | 8.15% (inactive) |
| CC/C=C/C(=O)N1CC2(CC(c3cccc(NC(=O)CC)c3)=NO2)C[C@H]1C(N)=O (stereo not given in full) | – | 67.8% (inactive) |
| CCOc1ccc(N(Cc2ccccc2)C(=O)c2nc(SCC)ncc2Cl)cc1 | – | 39.6% (inactive) |
| COc1cc(N2CCCC2)c(OC)cc1/C=C(/C#N)c1cccc(Br)c1 | 35.5 µM (active) | – |
| O=[N+]([O-])c1ccc(N2CCN(c3ccc(O)cc3)CC2)c(Cl)c1 | 50.1 µM (active) | – |
| O=C(O)C1CC=CC2CCN(C3CCCCC3)C(=O)C21 (stereo not given) | – | 41% (inactive) |
| O=C1Nc2ccc(Br)cc2/C1=N/N=C/C1=C(N2CCOCC2)C(=C\c2ccccc2)/CC1 | 5.62 µM (active) | – |
| c1ccc(CSc2nnc(-c3ccco3)c(-c3ccco3)n2)cc1 | 39.8 µM (active) | – |
| CC(C)OC(=O)c1ccc(NCc2cc(O)ccc2O)cc1Cl | 39.8 µM (active) | – |
| O=C(CNS(=O)(=O)c1cccs1)N1CCN(c2ccccc2Cl)CC1 | – | 4.55% (inactive) |
| CCN(CC)CCNC(=O)Cn1ncc2c3ccccc3n(Cc3ccccc3C)c2c1=O | – | 27.7% (inactive) |
| Fc1ccc(CSc2nc(NCc3ccccc3)c3ccccc3n2)cc1 | – | 61.9% (inactive) |
| Cc1n[nH]c(=O)n1-c1ccc(Oc2ccccc2)cc1 | – | 21% (inactive) |
| CC1CCN(S(=O)(=O)c2ccc3c(c2)N(CC(=O)NCCc2ccccc2)C(=O)CO3)CC1 | – | 10.4% (inactive) |
| Cc1sc(NC(=O)C2C3CCC(O3)C2C(=O)O)c(C(=O)OC(C)C)c1-c1ccc(Cl)cc1 (stereo not given) | 4.47 µM (active) | – |
| CCN(CC)c1cc(NC2CCCCC2)c2c3c(onc13)-c1ccccc1C2=O | 7.94 µM (active) | – |
| COC(=O)C1=C(C)N(c2ccc(Br)cc2)C(=O)/C1=C\c1ccco1 | 44.7 µM (active) | – |
| CN1/C(=c2/s/c(=C3/C(=O)N(c4ccccc4)NC3=Nc3ccccc3)n(C)c2=O)C(C)(C)c2ccccc21 | 28.2 µM (active) | – |
| COC(=O)c1cc(NC(=O)c2cnc(SC)nc2-c2ccccc2)cc(C(=O)OC)c1 | – | 36.3% (inactive) |
| O=C1C=CC(=O)N1c1ccc(N2CCCCC2)cc1 | 15.8 µM (active) | – |
| CC(C)(C)C1C/C(=C/c2ccco2)C(=O)/C(=C/c2ccco2)C1 (stereo not given) | 39.8 µM (active) | – |
| COc1ccc(-c2nc3c4ccccc4n(CC(=O)Nc4ccc(C(C)=O)cc4)c(=O)n3n2)cc1 | – | 35.1% (inactive) |
| O=C(Nc1ccc(CSc2ccccc2)cc1)c1ccc(CN2CCOCC2)cc1 | – | 25.2% (inactive) |

| Structure (SMILES) | Potency | activity change, negative = inhibition |
| --- | --- | --- |
| Fc1ccc(C(Nc2ccc(Cl)c(C(F)(F)F)c2)c2nnc(-c3ccccc3)o2)cc1 (stereo not given) | – | 34% (inactive) |
| Cc1cccc(-n2c(N)c(C(=O)N3CCN(C)CC3)sc2=S)c1 | 7.94 µM (active) | – |
| COc1ccc(N2C(=O)/C(=C\c3ccco3)N=C2SCC(N)=O)cc1Cl | – | 17.6% (inactive) |
| S=C(Nc1ccc(Cl)cc1Cl)N1CCCC1 | – | 27.6% (inactive) |
| CCc1cnc2c(c1SCC(=O)N1CCC(C)CC1)c(=O)n(C)c(=O)n2C | – | 1.69% (inactive) |
| COc1cc(OC)c2c(c1C(CCN1CCCCC1)c1ccc(N(C)C)cc1)OC(=O)CC2c1ccc(N(C)C)cc1 (stereo not given) | – | -26% (inactive) |
| O=C(NCc1ccccc1)c1cc(-c2cccc(Cl)c2)on1 | – | 30% (inactive) |
| CNC(=O)[C@]1(C(F)(F)F)C[C@H](CCc2ccccc2)CCCO1 | – | 17.5% (inactive) |
| COC(=O)c1ccc2c(c1)N(CC(=O)Nc1ccc(C)c(C)c1)C(=O)c1ccccc1S2 | – | 24.8% [at 57 µM] (inactive) |
| CC(=O)N1CCCc2cc(S(=O)(=O)N3CCC(C(=O)NC4CCCCC4)CC3)ccc21 | – | 14.9% [at 57 µM] (inactive) |
| Cc1cc(F)ccc1NC(=S)NCCc1ccccc1 | – | 36.4% (inactive) |
| CCCC1CCC(=NNC(=S)NCCc2ccccc2)CC1 (stereo not given) | 44.7 µM (active) | – |
| Cc1cc2nn(-c3ccc(Cl)cc3)nc2cc1NC(=O)C(C)C | – | 35.5% (inactive) |
| C=C(C)C(=O)Nc1cccc(C2=NOC3(C2)C[C@H](C(N)=O)N(C(=O)C(c2ccccc2)c2ccccc2)C3)c1 (stereo not given in full) | 12.6 µM (active) | – |
| CC(=O)Oc1ccc(C(C)=O)c2c1OCCO2 | – | 12.1% (inactive) |
| COc1ccc(Cl)cc1NC(=O)CCC(=O)c1ccc(C)cc1 | – | 32.3% (inactive) |
| CCOCCCNC(=O)c1ccc2nc(CCc3ccccc3)oc2c1 | – | 19.6% [at 57 µM] (inactive) |
| Cc1ccc(NC(=O)c2ccc3[nH]c(C)cc(=O)c3c2)c(C)c1 | – | 6.09% (inactive) |
| O=C(CN1CCCCCC1)Nc1ccc(Br)cc1[N+](=O)[O-] | 50.1 µM (active) | – |
| COc1ccc(C2=NC3(CCCCC3)N(CC(=O)Nc3ccc(C(C)C)cc3)C2=O)cc1 | – | 46.8% (inactive) |
| Cc1ccc(Cl)cc1NC(=O)CCS(=O)(=O)c1ccc(Br)s1 | – | -9.23% (inactive) |
| COc1ccc(CNC(=O)c2ccc3c(O)c(S(=O)(=O)c4ccccc4)c(=O)[nH]c3c2)cc1 | – | 19.6% (inactive) |
| COc1ccc(C)cc1N(C)C(=O)c1c(C)oc2ncnc(N3CCOCC3)c12 | – | 5.31% (inactive) |
| O=C(OC12CC3CC(CC(C3)C1)C2)c1ccc(NCc2cc(O)ccc2O)cc1 | 70.8 µM (active) | – |
| CN(C)c1ccc(C(CC(=O)O)C(=O)O)cc1 (stereo not given) | – | 3.78% (inactive) |

| Structure (SMILES) | Potency | activity change, negative = inhibition |
| --- | --- | --- |
| O=C(c1cccs1)c1cn(CCOc2ccc(Cl)cc2)c2ccccc12 | – | 17.6% (inactive) |
| Cc1ccc(CSCC2Nc3ccc(C(=O)N4CCN(c5ccc(F)cc5)CC4)cc3NC2=O)cc1 (stereo not given) | 20 µM (active) | – |
| Cc1nc(N2CCOCC2)c2c(C(=O)NCc3cccc(Cl)c3)c(C)oc2n1 | – | 34.2% (inactive) |
| CCc1ccccc1N1C(=O)CN(S(=O)(=O)CC)CC1(C)C(=O)NC1CCCCC1 (stereo not given) | – | 39.3% (inactive) |
| CCCC(=O)NC(=S)Nc1ccc(CN2CCOCC2)cc1 | – | 32.7% (inactive) |
| CN(C)c1ccc(/C=C/C(=O)c2ccc(C(C)(C)C)cc2)cc1[N+](=O)[O-] | 31.6 µM (active) | – |
| C=CCNC(=O)c1ccc2nc(-c3ccco3)c(-c3ccco3)nc2c1 | – | -1.18% [at 57 µM] (inactive) |
| COCCCn1c(SCC(=O)Nc2ccccc2)nnc1-c1ccncc1 | – | 3.76% (inactive) |
| COc1cccc(Nc2nc3ccccc3c3nncn23)c1 | – | 48.6% (inactive) |
| CCN1C(=O)c2ccccc2Sc2ccc(NC(=O)Cc3ccc(OC)cc3)cc21 | – | 6.32% [at 57 µM] (inactive) |
| COc1ccc(C2/C=C\CN(C(=O)c3ccc(C)cc3)C(Cc3ccccc3)C(=O)N2Cc2ccc(F)cc2)cc1 (stereo not given) | – | 17.1% (inactive) |
| Cc1ccc(C)c(Nc2nnc(-c3ccc(C)c(S(=O)(=O)N4CCCCC4)c3)c3ccccc23)c1 | – | 26.8% (inactive) |
| COc1ccc(C(=O)COC(=O)C(O)c2ccccc2)c(OC)c1 (stereo not given) | – | 24.5% (inactive) |
| Oc1ccc(Br)cc1C1C=C(c2ccc3c(c2)OCO3)NC(c2ccc(Cl)cc2)N1 (stereo not given) | – | 4.38% [at 57 µM] (inactive) |
| O=C(NCCCO)c1nn(-c2ccc(Cl)cc2)nc1CO | – | 20.1% (inactive) |
| Cc1c(Cl)cccc1NC(=O)C(=O)NCCc1csc2nc(-c3ccccc3F)nn12 | – | 14.2% [at 57 µM] (inactive) |
| Brc1nc2ncnc(NCc3ccco3)c2[nH]1 | – | 7.51% [at 57 µM] (inactive) |
| Clc1ccccc1CSc1nncn2c1cc1occc12 | – | 4.73% (inactive) |
| O=C(C1CCC1)N1CCN(S(=O)(=O)c2ccc([N+](=O)[O-])cc2)CC1 | – | 31.4% (inactive) |
| Cc1cccc(Nc2cc(C)nc(-n3nc(C)cc3C)n2)c1 | – | 25.9% [at 57 µM] (inactive) |
| CCCCCCC1(C)NC(c2ccc3c(c2)OCO3)=CC(c2ccccc2O)N1 (stereo not given) | – | 0.409% [at 57 µM] (inactive) |
| Oc1ccc(N2CCN(C(=S)NCc3ccccc3)CC2)cc1 | – | -18.1% (inactive) |
| C[n+]1ccccc1C1CCCC/C1=N\Nc1ccc([N+](=O)[O-])cc1[N+](=O)[O-] (stereo not given) | – | 21.4% (inactive) |
| CC1CCc2noc(NC(=O)c3ccc([N+](=O)[O-])cc3)c2C1 (stereo not given) | – | 61.7% (inactive) |
| CC(C)OC(=O)c1cc(NC(=O)C2C3CCC(O3)C2C(=O)O)cc(C(=O)OC(C)C)c1 (stereo not given) | – | 38.1% (inactive) |

| Structure (SMILES) | Potency | activity change, negative = inhibition |
| --- | --- | --- |
| COc1cc(Cl)cc(C2NC(=O)NC(C)=C2C(=O)NCc2ccccc2)c1O (stereo not given) | – | 10.7% (inactive) |
| Cc1noc(C)c1S(=O)(=O)Nc1ccc(C(=O)N2CCN(c3ccc(F)cc3)CC2)cc1 | – | 27.9% (inactive) |
| COc1ccc(S(=O)(=O)NCC(c2ccc(N(C)C)cc2)N2CCCC2)cc1 (stereo not given) | – | 6.18% (inactive) |
| COc1ccccc1CNC(=O)C(=O)NCC(c1ccco1)S(=O)(=O)c1ccc(F)cc1 (stereo not given) | – | 27.2% (inactive) |
| O=C(CSc1nc2ccccc2nc1Cc1ccccc1)N1CCCCC1 | – | 41% [at 57 µM] (inactive) |
| COc1cc(C(=S)NCc2ccccc2)cc(Br)c1O | 7.94 µM (active) | – |
| Cc1ccc(NN=Nc2nc3c([nH]2)c(=O)n(C)c(=O)n3C)cc1 | 35.5 µM (active) | – |
| COc1cccc(CNC(=O)CCc2nc(-c3ccc(C)cc3)no2)c1 | – | 58.9% (inactive) |
| COC(=O)c1cc(NC(=O)CCS(=O)(=O)c2cc(Br)cc3c2N(C(=O)C2CC2)CC3)cc(C(=O)OC)c1 | – | 15.5% (inactive) |
| COc1ccc(/C=C/c2noc(-c3ccccc3O)n2)cc1OC | – | 14% (inactive) |
| Cc1ccccc1CNC(=O)CCCn1nc(C)c2sc3ccccc3c2c1=O | – | 47.8% (inactive) |
| CC1CC(C)CN(c2oc(-c3ccc(OCc4ccc(Cl)cc4)cc3)nc2C#N)C1 (stereo not given) | – | 10.1% [at 57 µM] (inactive) |
| Oc1cc2c(cc1O)CN(C(=S)NCCc1ccc(Cl)cc1)CCC2 | 50.1 µM (active) | – |
| COc1cccc(-c2nc(S(=O)(=O)c3ccc(C)cc3)c(NCc3ccccc3)o2)c1 | – | 76.4% (inactive) |
| Cc1ccc(C)c(N2CCN(c3ccc4cc(S(=O)(=O)N5CCC(C)CC5)ccc4n3)CC2)c1 | – | 46.2% (inactive) |
| O=C(CCc1cn(Cc2ccc(F)cc2)c2ccccc12)NC1CCCCC1 | – | 9.66% (inactive) |
| Cc1ccc(NC(=O)Nc2sc3nc4n(c(=O)c3c2C)CCC(C)CC4)c(Cl)c1 (stereo not given) | – | 61.7% (inactive) |
| COc1ccc(S(=O)(=O)NCC(c2ccc(C)cc2)N2CCN(C)CC2)cc1OC (stereo not given) | – | 24.5% (inactive) |
| COc1ccc(C2/C=C\CN(Cc3ccco3)C(C)C(=O)N2Cc2ccc(F)cc2)cc1 (stereo not given) | – | 12.8% (inactive) |
| CN1CCN(C(CNC(=O)c2ccccc2F)c2ccc3c(c2)OCO3)CC1 (stereo not given) | – | 23.5% [at 57 µM] (inactive) |
| COc1ccc(Cn2ccn(Cc3cccc(OC)c3)c(=O)c2=O)cc1 | – | 18.3% (inactive) |
| Cc1cc(C)cc(NC(=O)Cc2csc(C)n2)c1 | – | 23.5% (inactive) |
| COC(=O)C(CC(C)C)NS(=O)(=O)c1cc(Br)ccc1Br (stereo not given) | – | 30.3% (inactive) |
| O=C(CC1C(=O)N(c2ccccc2)C(=O)N1CCc1cccs1)Nc1ccc(F)cc1 (stereo not given) | – | 17.3% (inactive) |
| Cc1ccc(NC(=O)C2CCN(S(=O)(=O)c3cc(-c4noc(C)n4)ccc3C)CC2)c(C)c1 | – | 46.4% (inactive) |
